Results filed as inconclusive are left out. Calls of active or inactive are those of the source. Calls come from the whole dose curve; as a rule, active = well fitted curve in the direction sought with a large enough effect; inconclusive = small, poorly fitted or top-dose-only effect, or another doubt; inactive = no such curve, though single readings can be large; an effect the other way counts as inactive or inconclusive.
Assays:
MCC-13 = assay: qHTS assay to identify novel small-molecules to repurpose for Merkel cell carcinoma treatment (AID 1296009); conditions: MCC and control cell lines, CellTiter-Glo viability, 72 h; series mostly up to 46 µM; note: nearly all actives have a fitted effect of over 60% in size
Method in brief: (§1)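 After compound transfer in DMSO, plates were kept 72 hr at 37 degree celsius. Luminescent ATP signal from CellTiter-Glo served as viability measure, normalized against DMSO and no-cell controls.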

MCC-26 = assay: as above; conditions: MCC and control cell lines, CellTiter-Glo viability, 72 h; series mostly up to 46 µM
Method in brief: as §1

MKL-1 = assay: as above; conditions: MCC and control cell lines, CellTiter-Glo viability, 72 h; series mostly up to 46 µM
Method in brief: as §1

MKL-2 = assay: as above; conditions: MCC and control cell lines, CellTiter-Glo viability, 72 h; series mostly up to 46 µM
Method in brief: as §1

UISO = assay: as above; conditions: MCC and control cell lines, CellTiter-Glo viability, 72 h; series mostly up to 46 µM
Method in brief: as §1

WaGa = assay: as above; conditions: MCC and control cell lines, CellTiter-Glo viability, 72 h; series mostly up to 46 µM
Method in brief: as §1

C33A = assay: Primary qHTS to identify gynecologic anti-cancer compounds using libraries of approved drugs and bioactive compounds (AID 1345084); conditions: Gynecologic cancer cell panel viability, ATPlite luminescence, 48 h; series mostly up to 57.5 µM; note: nearly all actives have a fitted effect of over 55% in size
Method in brief: (§2)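 In this quantitative HTS, cell killing is estimated from loss of ATP-dependent luciferase light. Cells see five compound concentrations over a 48 h exposure.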

CAOV3 = assay: as above; conditions: Gynecologic cancer cell panel viability, ATPlite luminescence, 48 h; series mostly up to 57.5 µM
Method in brief: as §2

CASKI = assay: as above; conditions: Gynecologic cancer cell panel viability, ATPlite luminescence, 48 h; series mostly up to 57.5 µM
Method in brief: as §2

Es-2 = assay: as above; conditions: Gynecologic cancer cell panel viability, ATPlite luminescence, 48 h; series mostly up to 57.5 µM
Method in brief: as §2

HeLa = assay: as above; conditions: Gynecologic cancer cell panel viability, ATPlite luminescence, 48 h; series mostly up to 57.5 µM
Method in brief: as §2

Hek293T = assay: as above; conditions: Gynecologic cancer cell panel viability, ATPlite luminescence, 48 h, control line for the selectivity index; series mostly up to 57.5 µM
Method in brief: as §2

JEG-3 = assay: as above; conditions: Gynecologic cancer cell panel viability, ATPlite luminescence, 48 h; series mostly up to 57.5 µM
Method in brief: as §2

OV90 = assay: as above; conditions: Gynecologic cancer cell panel viability, ATPlite luminescence, 48 h; series mostly up to 57.5 µM
Method in brief: as §2

PA-1 = assay: as above; conditions: Gynecologic cancer cell panel viability, ATPlite luminescence, 48 h; series mostly up to 57.5 µM
Method in brief: as §2

SKOV3 = assay: as above; conditions: Gynecologic cancer cell panel viability, ATPlite luminescence, 48 h; series mostly up to 57.5 µM
Method in brief: as §2

Tov-21-G = assay: as above; conditions: Gynecologic cancer cell panel viability, ATPlite luminescence, 48 h; series mostly up to 57.5 µM
Method in brief: as §2

Tov112D = assay: as above; conditions: Gynecologic cancer cell panel viability, ATPlite luminescence, 48 h; series mostly up to 57.5 µM
Method in brief: as §2

NIH3T3 = assay: qHTS assay to identify novel small-molecules to repurpose for Merkel cell carcinoma treatment (AID 1296009); conditions: MCC and control cell lines, CellTiter-Glo viability, 72 h; at 44.8 µM (top of the series) unless noted; note: nearly all actives have a fitted effect of over 60% in size
Method in brief: as §1
% is set by controls: 0 for no effect and ±100 for the full control effect.

NC(N)=NCCN1CCCCCCC1
inactive: activity change, negative = cytotoxicity (MCC-13) 12.6% [at 0.597 µM] | activity change, negative = cytotoxicity (MCC-26) 12.5% [at 0.597 µM] | activity change, negative = cytotoxicity (MKL-1) 13.2% [at 0.597 µM] | activity change, negative = cytotoxicity (MKL-2) 3.8% [at 0.597 µM] | activity change, negative = cytotoxicity (UISO) 18% [at 0.597 µM] | activity change, negative = cytotoxicity (WaGa) 12.9% [at 0.597 µM] | activity change, negative = cytotoxicity (C33A) 9.99% [at 0.462 µM] | activity change, negative = cytotoxicity (CAOV3) -2.11% [at 0.462 µM] | activity change, negative = cytotoxicity (CASKI) -2.55% [at 0.462 µM] | activity change, negative = cytotoxicity (Es-2) -4.19% [at 0.462 µM] | activity change, negative = cytotoxicity (HeLa) 0.1% [at 0.462 µM] | activity change, negative = cytotoxicity (Hek293T) -4.03% [at 0.462 µM] | activity change, negative = cytotoxicity (JEG-3) -3.39% [at 0.462 µM] | activity change, negative = cytotoxicity (OV90) -3.97% [at 0.462 µM] | activity change, negative = cytotoxicity (PA-1) 8.5% [at 0.462 µM] | activity change, negative = cytotoxicity (SKOV3) 6.07% [at 0.462 µM] | activity change, negative = cytotoxicity (Tov-21-G) 1.66% [at 0.462 µM] | activity change, negative = cytotoxicity (Tov112D) 3.26% [at 0.462 µM]

CC(=O)N[C@@H](CC(C)C)C(=O)O
inactive: outcome (MCC-13) | outcome (MCC-26) | outcome (MKL-1) | outcome (MKL-2) | outcome (UISO) | outcome (WaGa) | outcome (C33A) | outcome (CAOV3) | outcome (CASKI) | outcome (Es-2) | outcome (HeLa) | outcome (Hek293T) | outcome (JEG-3) | Potency (OV90) | outcome (PA-1) | outcome (SKOV3) | outcome (Tov-21-G) | outcome (Tov112D)

Cc1cc(OI)c(C(C)C)cc1-c1cc(C(C)C)c(OI)cc1C
inactive: outcome (MCC-13) | outcome (MCC-26) | outcome (MKL-1) | outcome (MKL-2) | outcome (UISO) | outcome (WaGa) | outcome (C33A) | outcome (CAOV3) | outcome (CASKI) | outcome (Es-2) | outcome (HeLa) | outcome (Hek293T) | outcome (JEG-3) | Potency (OV90) | outcome (PA-1) | outcome (SKOV3) | outcome (Tov-21-G) | outcome (Tov112D)

Nc1c2c(nc3c1CCC3)CCCC2
inactive: outcome (MCC-13) | outcome (MCC-26) | outcome (MKL-1) | outcome (MKL-2) | outcome (UISO) | outcome (WaGa) | outcome (C33A) | outcome (CAOV3) | outcome (CASKI) | outcome (Es-2) | outcome (HeLa) | outcome (Hek293T) | outcome (JEG-3) | Potency (OV90) | outcome (PA-1) | outcome (SKOV3) | outcome (Tov-21-G) | outcome (Tov112D)

CCOc1cc(NC(C)=O)ccc1C(=O)OC
inactive: outcome (MCC-13) | outcome (MCC-26) | outcome (MKL-1) | outcome (MKL-2) | outcome (UISO) | outcome (WaGa) | outcome (C33A) | outcome (CAOV3) | outcome (CASKI) | outcome (Es-2) | outcome (HeLa) | outcome (Hek293T) | outcome (JEG-3) | Potency (OV90) | outcome (PA-1) | outcome (SKOV3) | outcome (Tov-21-G) | outcome (Tov112D)

NC(=O)CC[C@@H](N)C(=O)O
inactive: outcome (MCC-13) | outcome (MCC-26) | outcome (MKL-1) | outcome (MKL-2) | outcome (UISO) | outcome (WaGa) | outcome (C33A) | outcome (CAOV3) | outcome (CASKI) | outcome (Es-2) | outcome (HeLa) | outcome (Hek293T) | outcome (JEG-3) | Potency (OV90) | outcome (PA-1) | outcome (SKOV3) | outcome (Tov-21-G) | outcome (Tov112D)

CC(=O)NS(=O)(=O)c1ccc(N)cc1
inactive: outcome (MCC-13) | outcome (MCC-26) | outcome (MKL-1) | outcome (MKL-2) | outcome (UISO) | outcome (WaGa) | outcome (C33A) | outcome (CAOV3) | outcome (CASKI) | outcome (Es-2) | outcome (HeLa) | outcome (Hek293T) | outcome (JEG-3) | Potency (OV90) | outcome (PA-1) | outcome (SKOV3) | outcome (Tov-21-G) | outcome (Tov112D)

C=CCNC(N)=S
inactive: outcome (MCC-13) | outcome (MCC-26) | outcome (MKL-1) | outcome (MKL-2) | outcome (UISO) | outcome (WaGa) | outcome (C33A) | outcome (CAOV3) | outcome (CASKI) | outcome (Es-2) | outcome (HeLa) | outcome (Hek293T) | outcome (JEG-3) | Potency (OV90) | outcome (PA-1) | outcome (SKOV3) | outcome (Tov-21-G) | outcome (Tov112D)

CCOc1ccc(C(=O)OCCN(CC)CC)cc1
inactive: outcome (MCC-13) | outcome (MCC-26) | outcome (MKL-1) | outcome (MKL-2) | outcome (UISO) | outcome (WaGa) | outcome (C33A) | outcome (CAOV3) | outcome (CASKI) | outcome (Es-2) | outcome (HeLa) | outcome (Hek293T) | outcome (JEG-3) | Potency (OV90) | outcome (PA-1) | outcome (SKOV3) | outcome (Tov-21-G) | outcome (Tov112D)

O=C1c2cccc(O)c2C(=O)c2c(O)cccc21
inactive: outcome (MCC-13) | outcome (MCC-26) | outcome (MKL-1) | outcome (MKL-2) | outcome (UISO) | outcome (WaGa) | outcome (C33A) | outcome (CAOV3) | outcome (CASKI) | outcome (Es-2) | outcome (HeLa) | outcome (Hek293T) | outcome (JEG-3) | Potency (OV90) | outcome (PA-1) | outcome (SKOV3) | outcome (Tov-21-G) | outcome (Tov112D)

Cn1c(=O)c2c(ncn2CCO)n(C)c1=O
inactive: outcome (MCC-13) | outcome (MCC-26) | outcome (MKL-1) | outcome (MKL-2) | outcome (UISO) | outcome (WaGa) | outcome (C33A) | outcome (CAOV3) | outcome (CASKI) | outcome (Es-2) | outcome (HeLa) | outcome (Hek293T) | outcome (JEG-3) | Potency (OV90) | outcome (PA-1) | outcome (SKOV3) | outcome (Tov-21-G) | outcome (Tov112D)

CCCCOC(=O)c1ccc(N)cc1
inactive: outcome (MCC-13) | outcome (MCC-26) | outcome (MKL-1) | outcome (MKL-2) | outcome (UISO) | outcome (WaGa) | outcome (C33A) | outcome (CAOV3) | outcome (CASKI) | outcome (Es-2) | outcome (HeLa) | outcome (Hek293T) | outcome (JEG-3) | Potency (OV90) | outcome (PA-1) | outcome (SKOV3) | outcome (Tov-21-G) | outcome (Tov112D)

COc1ccc(C(=O)NCc2ccc(OCCN(C)C)cc2)cc1OC
inactive: outcome (MCC-13) | outcome (MCC-26) | outcome (MKL-1) | outcome (MKL-2) | outcome (UISO) | outcome (WaGa) | outcome (C33A) | outcome (CAOV3) | outcome (CASKI) | outcome (Es-2) | outcome (HeLa) | outcome (Hek293T) | outcome (JEG-3) | Potency (OV90) | outcome (PA-1) | outcome (SKOV3) | outcome (Tov-21-G) | outcome (Tov112D)

OCC(O)CS (centres undefined)
inactive: outcome (MCC-13) | outcome (MCC-26) | outcome (MKL-1) | outcome (MKL-2) | outcome (UISO) | outcome (WaGa) | outcome (C33A) | outcome (CAOV3) | outcome (CASKI) | outcome (Es-2) | outcome (HeLa) | outcome (Hek293T) | outcome (JEG-3) | Potency (OV90) | outcome (PA-1) | outcome (SKOV3) | outcome (Tov-21-G) | outcome (Tov112D)

OCc1ccc(Cl)cc1Cl
inactive: outcome (MCC-13) | outcome (MCC-26) | outcome (MKL-1) | outcome (MKL-2) | outcome (NIH3T3) | outcome (UISO) | outcome (WaGa) | outcome (C33A) | outcome (CASKI) | outcome (Es-2) | outcome (HeLa) | outcome (Hek293T) | outcome (JEG-3) | Potency (OV90) | outcome (PA-1) | outcome (Tov-21-G) | outcome (Tov112D)

Source: PubChem BioAssay (NCATS)
